The text below walks through data of PubChem BioAssay.

In assay [1] the test system is Plasmodium falciparum Sir2 (PF13_0152, Sir2A). The assay is described as follows: Plasmodium falciparum Sir2A binding compounds – biochemical, small-molecule microarray, 635 nm fluorescence, primary screen (AID 1098).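 Further: score merges spot fluorescence intensity with its signal-to-noise ratio.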 To be noted: fluorescence 635 nm, higher = more signal.
Assay [2] can be described thus: probe aDKK1 binding to arrayed compounds – biochemical, biotinylated probe, 635/667 nm fluorescence, primary screen (AID 1099).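 Further: score merges 667nm spot fluorescence with signal to noise across triplicate slides; reference of the scale not given here.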 To be noted: small-molecule microarray, higher = more signal.
The nature of assay [3]: probe aCHRDL2 binding to arrayed compounds – biochemical, biotinylated probe, 635/667 nm fluorescence, primary screen (AID 1100). To be noted: small-molecule microarray, higher = more signal.
The nature of assay [4]: change in splice reporter luminescence, either direction, cell-based, HEK293, spliceosome inhibition project, primary screen (AID 1101).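 Further: HEK293 cells carrying a splicing-competent luciferase reporter gene; test concentration not given here.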 To be noted: HEK293 splicing luciferase reporter, 24 h, higher = more signal, called active from +8 up or from −8 down. A general note: A reporter such as luciferase makes a cellular process visible.
Assay [5] addresses Fibroblast growth factor 10 (Homo sapiens) (UniProt O15520). The assay is described as follows: compounds binding fibroblast growth factor 10 – biochemical, small-molecule microarray, 635 nm fluorescence, primary screen (AID 1102). As to conditions: FGF10 binding, fluorescence 635 nm, higher = more signal.
In assay [6] the test system is glycogen synthase kinase-3 (GSK3A per assay name; protocol says GSK3B). The assay is described as follows: compounds binding glycogen synthase kinase-3 – biochemical, small-molecule microarray, 635 nm fluorescence, GSK3A, primary screen (AID 1103). Further: the record names both GSK3A and GSK3B. To be noted: fluorescence 635 nm, higher = more signal.
For assay [7], the target named is Epidermal growth factor receptor (Homo sapiens) (UniProt P00533). The assay is described as follows: compounds binding epidermal growth factor receptor – biochemical, small-molecule microarray, 635 nm fluorescence, primary screen (AID 1104).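 Further: score merges 667 nm emission intensity with spot signal to noise over triplicate slides.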 To be noted: EGFR binding, higher = more signal.
Chain of Epidermal growth factor receptor (Homo sapiens) (P00533 whole entry, looked up): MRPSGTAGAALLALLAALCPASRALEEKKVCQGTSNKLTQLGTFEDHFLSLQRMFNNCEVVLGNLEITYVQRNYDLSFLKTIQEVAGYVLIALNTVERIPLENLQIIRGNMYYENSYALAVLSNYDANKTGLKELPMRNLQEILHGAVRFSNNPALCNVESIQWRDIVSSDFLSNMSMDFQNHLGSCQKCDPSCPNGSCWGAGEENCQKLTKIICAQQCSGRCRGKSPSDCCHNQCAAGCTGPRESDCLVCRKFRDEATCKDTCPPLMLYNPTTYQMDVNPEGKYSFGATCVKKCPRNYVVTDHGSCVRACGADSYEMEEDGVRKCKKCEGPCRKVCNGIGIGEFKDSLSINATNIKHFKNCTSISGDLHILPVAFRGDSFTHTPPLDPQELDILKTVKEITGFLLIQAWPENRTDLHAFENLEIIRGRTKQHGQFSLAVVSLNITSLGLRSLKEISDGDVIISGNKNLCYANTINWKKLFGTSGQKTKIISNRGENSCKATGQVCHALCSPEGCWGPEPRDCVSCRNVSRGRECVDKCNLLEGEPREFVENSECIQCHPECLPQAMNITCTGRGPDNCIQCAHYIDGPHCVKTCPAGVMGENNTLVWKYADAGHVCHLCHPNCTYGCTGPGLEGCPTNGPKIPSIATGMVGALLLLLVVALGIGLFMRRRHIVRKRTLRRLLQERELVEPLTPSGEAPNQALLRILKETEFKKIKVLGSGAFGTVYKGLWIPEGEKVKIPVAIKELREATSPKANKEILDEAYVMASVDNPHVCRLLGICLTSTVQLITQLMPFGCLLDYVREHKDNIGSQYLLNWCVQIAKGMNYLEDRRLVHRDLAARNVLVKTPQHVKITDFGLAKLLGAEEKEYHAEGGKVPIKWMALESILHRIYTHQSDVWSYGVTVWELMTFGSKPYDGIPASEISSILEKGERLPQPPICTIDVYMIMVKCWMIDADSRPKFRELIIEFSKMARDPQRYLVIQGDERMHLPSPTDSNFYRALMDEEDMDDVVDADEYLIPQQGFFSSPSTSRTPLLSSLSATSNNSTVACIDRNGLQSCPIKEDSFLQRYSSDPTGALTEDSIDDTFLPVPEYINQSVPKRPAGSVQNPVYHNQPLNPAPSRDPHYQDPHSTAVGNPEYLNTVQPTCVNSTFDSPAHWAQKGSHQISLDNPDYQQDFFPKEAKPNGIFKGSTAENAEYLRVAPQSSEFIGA
Assay [8] has as its target Follistatin-related protein 3 (Homo sapiens) (UniProt O95633). The assay is described as follows: compounds binding follistatin-related protein 3 – biochemical, small-molecule microarray, 635 nm fluorescence, primary screen (AID 1105).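 Further: score merges emission near 667 nm and signal to noise per printed spot across three slides.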 As to conditions: FSTL3 binding, higher = more signal.
Assay [9] concerns the target Dickkopf-related protein 1 (Homo sapiens) (UniProt O94907). The assay is described as follows: small molecules binding DKK1 protein – biochemical, small-molecule microarray, 635 nm fluorescence scan, primary screen (AID 1106).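 Further: score merges emission near 667 nm with signal to noise over three replicate slides.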 To be noted: higher = more signal.
Assay [10] concerns Inhibin beta A chain (activin A). The assay is described as follows: small molecules binding activin A – biochemical, small-molecule microarray, 635 nm fluorescence scan, primary screen (AID 1107).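 Further: mouse activin A protein probed at 4.33 µg/mL on printed slides; score merges bound-protein fluorescence near 667 nm with spot signal-to-noise.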 As to conditions: INHBA, higher = more signal.

Where “and” joins values, the source holds several entries; their conditions need not be identical. Equal values may be shown once. Calls of active or inactive are those of the source.

Chain of Follistatin-related protein 3 (Homo sapiens) (O95633 whole entry, looked up): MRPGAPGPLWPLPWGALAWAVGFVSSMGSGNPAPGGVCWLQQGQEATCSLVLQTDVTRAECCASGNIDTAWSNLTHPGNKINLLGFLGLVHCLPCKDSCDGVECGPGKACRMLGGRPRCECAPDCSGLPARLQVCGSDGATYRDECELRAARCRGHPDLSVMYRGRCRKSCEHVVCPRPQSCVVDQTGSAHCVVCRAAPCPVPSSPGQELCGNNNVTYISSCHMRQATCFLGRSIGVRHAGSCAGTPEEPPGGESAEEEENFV
Chain of Dickkopf-related protein 1 (Homo sapiens) (O94907 whole entry, looked up): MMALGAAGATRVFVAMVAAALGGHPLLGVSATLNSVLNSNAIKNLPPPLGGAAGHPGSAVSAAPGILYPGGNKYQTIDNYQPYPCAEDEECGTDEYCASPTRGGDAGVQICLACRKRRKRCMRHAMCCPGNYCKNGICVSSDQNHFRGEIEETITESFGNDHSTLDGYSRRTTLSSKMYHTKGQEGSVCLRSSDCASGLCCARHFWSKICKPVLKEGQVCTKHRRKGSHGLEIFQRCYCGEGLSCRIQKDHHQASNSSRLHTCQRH
Chain of Fibroblast growth factor 10 (Homo sapiens) (O15520 whole entry, looked up): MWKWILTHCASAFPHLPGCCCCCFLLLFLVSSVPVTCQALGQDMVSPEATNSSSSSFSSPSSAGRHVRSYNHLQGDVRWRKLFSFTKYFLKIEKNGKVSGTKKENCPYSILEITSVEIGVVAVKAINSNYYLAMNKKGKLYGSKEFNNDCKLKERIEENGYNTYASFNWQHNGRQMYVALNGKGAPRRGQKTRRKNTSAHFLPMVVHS

As to `O=C1C[C@]2(c3ccc([N+](=O)[O-])cc3)C(=O)N(Cc3ccccc3)c3cc(CO)ccc3[C@H]2N1C1CCCCC1`, the composite z-score in [1] was -0.179 and 0.678; in assay [2], -0.153 and 1.26; in assay [3] it was -0.0948 and 0.78; in assay [5], -0.225 and 0.994; in [6], 1.11 and -0.148; in [7], 0.079 and 0.291. Besides, the composite z-score was 0.413 and -0.017 in assay [8]; -0.0921 and 0.434 in [9]; 0.4 and 0.359 in assay [10]. Moreover, the z-score in [4] was 0.0261 (inactive) and -0.478 (inactive).

`CC(C)=NOCc1ccc(-c2cn([C@@H]3COC[C@H]3O)nn2)cc1`: the composite z-score in assay [1] is -0.257; in [2], -0.123; in assay [3] it was -0.764; in assay [5], 0.506; in assay [6] it was 0.114; in assay [7], 0.309. Besides, the composite z-score in assay [8] amounted to 0.273; in assay [9], 0.455; in [10], 0.147. The z-score in assay [4] was 1.04 (inactive).

Take `CO[C@H]1COC(=O)CC=C[C@@H](C)COC(=O)[C@H](CCSC)NC(=O)CC=C[C@@H]1C`: the composite z-score in [1] is 0.536 and 0.111; in assay [2], -0.51 and -0.591; in assay [3], -1.59 and -2.05; in assay [5], 1.12 and 1.16; in [6] it was 1.29 and 1.3; in [7] it was 1.28 and 1.69. Besides, the composite z-score is 1.57 and 1.49 in assay [8]; 2.29 and 2.22 in assay [9]; 0.626 and -0.119 in [10]. In [4], the z-score is 0.191 (inactive) and -0.244 (inactive).

In the case of `C=C[C@H](C)[C@H](O)c1ccc(O)c2ccccc12`, the composite z-score was -0.826 and -0.608 in assay [1]; -0.338 and -0.232 in assay [2]; 0.151 and -0.0669 in assay [3]; -1.16 and 0.187 in [5]; -0.0928 and -0.78 in [6]; -0.989 and 0.375 in [7]. For the same molecule, the composite z-score is -0.433 and -0.63 in [8]; -0.644 and -0.0107 in assay [9]; 0.794 and 0.956 in [10]. Also, the z-score in assay [4] was -2.7 (inactive) and -1.54 (inactive).

In the case of `O=C(NN=C1C[C@@H](O)[C@@H](O)[C@@H]2[C@@H]3C(=O)N(Cc4ccc5c(c4)OCO5)C(=O)[C@@H]3CC[C@H]12)OCc1ccccc1`, the composite z-score in [1] is -0.345; in assay [2], 0.118; in [3], 0.298; in assay [5] it was -0.464; in [6] it was -1.2; in assay [7] it was -0.0036. Moreover, the composite z-score in assay [8] is -0.904; in [9], -1.57; in assay [10], -2.22. Besides, in assay [4], the z-score is 0.0692 (inactive).

For `COC(=O)[C@@]1(Cc2ccc(F)cc2)[C@H]2c3cc(C(=O)N4CCCC4)n(Cc4c(CO)[nH]cc(C)c4=O)c3C[C@H]2CN1C(=O)c1ccccc1`, the composite z-score was 1.47 and 1.53 in assay [1]; 2.17 and -0.115 in [2]; 1.29 and 0.955 in [3]; 0.822 and 0.461 in assay [5]; -0.252 and 0.368 in assay [6]; 0.704 and -0.2 in [7]. Besides, the composite z-score in assay [8] was 0.0376 and -0.36; in assay [9] it was -0.198 and -0.57; in [10], 1.02 and 1.31. Also, in assay [4], the z-score was -1.48 (inactive) and -0.107 (inactive).

Regarding `C=CCN(CCCC)C(=O)C1N(CCCCCCO)C(=O)C2C(C(=O)O)C3C=CC21O3` (stereo not given), the composite z-score is 1.64 and 0.937 in assay [1]; -0.288 and -0.0191 in [2]; 1.02 and 0.849 in assay [3]; -1.87 and -1.39 in [5]; -1.1 in assay [6]; -1.93 and -1.35 in assay [7]. Moreover, the composite z-score is -2.74 and -2.04 in [8]; -2.67 and -3.18 in assay [9]; -2.85 and -2.5 in assay [10]. Further, the z-score in assay [4] was 0.671 (inactive) and -0.0103 (inactive).

Turning to `CC(C)=CCCC(C)=CCON=C1C[C@@H](O)[C@@H](O)[C@@H]2[C@@H]3C(=O)N([C@@H](C)c4ccccc4)C(=O)[C@@H]3CC[C@H]12`, the composite z-score was 0.948 in assay [1]; -0.238 in assay [2]; -0.213 in assay [3]; 0.739 in assay [5]; 0.692 in [6]; 0.525 in assay [7]. Also, the composite z-score in assay [8] is 0.718; in [9], 0.645; in assay [10], 1.15. Besides, the z-score in assay [4] was -1.19 (inactive).

With `Cc1ccc(S(=O)(=O)N[C@H]2COC(=O)[C@@H](Cc3ccccc3)NC(=O)[C@@H](C)COC(=O)CC=C[C@@H]2C)cc1`, the composite z-score in [1] is -0.218 and 0.304; in assay [2] it was -0.483 and -0.332; in assay [3] it was -0.803 and -0.645; in assay [5] it was 0.117 and 0.435; in [6], -0.0808 and -0.0049; in assay [7], 0.513 and 0.282. Besides, the composite z-score in assay [8] was 0.87 and 0.533; in [9], 0.871 and 0.895; in assay [10], 0.657 and 0.0736. Also, the z-score in assay [4] is 0.565 (inactive) and -0.0193 (inactive).

For `C=CCN(CCCC)C(=O)C(c1cccs1)N(CCOCCO)C(=O)/C=C\C(=O)O` (stereo not given), the composite z-score in [1] is 1.66 and -1.5; in assay [2] it was 0.103 and -0.18; in assay [3], 0.792 and 0.161; in [5], -1.19 and -0.522; in assay [6] it was -1.39 and -0.479; in [7], -2.24 and -0.346. The composite z-score is -1.97 and -0.993 in assay [8]; -1.56 and -1.03 in [9]; -0.593 and 0.566 in [10]. Moreover, the z-score in assay [4] was -1.21 (inactive) and -1.32 (inactive).

As for `C=CCN1C(=O)[C@]2(O[C@H](CCn3cc(CCO)nn3)[C@@H]([Si](C)(C)c3ccc(OC)cc3)[C@@H]2C)c2cc(N3C(=O)c4cccc5cccc3c45)ccc21`, the composite z-score in [1] was 0.306 and 1.07; in assay [2], -0.206 and -0.233; in assay [3] it was -0.106 and -0.142; in assay [5] it was 0.726 and 1.05; in assay [6] it was 0.26 and 0.521; in assay [7], -0.0684 and -0.247. The composite z-score is 0.228 and 0.181 in assay [8]; -0.0095 and -0.0589 in assay [9]; 0.538 and 0.516 in assay [10]. In addition, the z-score in assay [4] is -4 (inactive) and -3.52 (inactive).

With `C=CCN(CCCCC)C(=O)C1N(c2c(Cl)cccc2CO)C(=O)C2C(C(=O)O)C3C=CC21O3` (stereo not given), the composite z-score in assay [1] is -0.116 and 0.397; in [2], 0.784 and 0.13; in assay [3] it was 0.479 and 1.12; in assay [5], -1.35 and -1.3; in [6], -0.607 and -1.18; in [7], -3.02 and -1.91. The composite z-score in assay [8] is -2.09 and -2.23; in [9] it was -2.91 and -2.56; in [10], -1.96 and -1.99. The z-score in assay [4] is -0.282 (inactive) and -0.455 (inactive).

As to `CC(C)[Si]1(C(C)C)OCc2cc(C3CC3)nc(CCc3ccccc3)c21`, the composite z-score was -0.534 and -0.371 in [1]; 0.0295 and -0.146 in assay [2]; 0.221 and -0.262 in [3]; -0.348 and 0.0251 in assay [5]; -0.897 and 0.178 in assay [6]; 0.105 and 0.15 in [7]. In addition, the composite z-score was -0.238 and 0.195 in assay [8]; -0.293 and 0.135 in assay [9]; 0.768 and 0.242 in assay [10]. In addition, in assay [4], the z-score was -0.383 (inactive) and 0.693 (inactive).

As to `CCOC(=O)CCN1C(=O)[C@H]2[C@H]3[C@H](O)[C@H](O)CC(=NNC(=O)OCC)[C@@H]3CC[C@H]2C1=O`, the composite z-score was 0.238 in [1]; -0.0567 in assay [2]; -0.0213 in [3]; 0.283 in assay [5]; 0.0666 in assay [6]; 0.209 in assay [7]. Further, the figures for the composite z-score in assay [8], in assay [9] and in assay [10] were 0.0654, -0.0149 and -0.772, respectively. For the same molecule, the z-score in [4] is 0.519 (inactive).
